# A selection: hits, their analogues and other compounds. The true share with any hit is near 6.8%.
# KB-3-1 tox: qHTS assay for MDR1-selective chemotherapeutics: Primary screen using the parental adenocarcinoma cell KB-3-1 | KB-3-1 viability, CellTiter-Glo ATP luminescence, 72 h | Potency, µM (doses to about 46.1 µM), hits mostly cytotoxic | actives 1.4% (n = 400,000) | AID 1347075, 2019; also: % is scaled to controls: 0 for no effect and ±100 for the full control effect; nearly all actives have a fitted effect of over 60% in size
#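 Using CellTiter-Glo luminescence, growth of non-resistant KB-3-1 adenocarcinoma cells is assessed 72 h after pin-tool compound addition at 37 °C. Normalized responses across the concentration series yield fitted curves.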
# SW480 rereplic: A quantitative high throughput screen for small molecules that induce DNA re-replication in SW480 colon adenocarcinoma cells | SW480 DNA re-replication, Hoechst DNA content imaging, 48 h | Potency, µM (series often up to 46.1 µM), for the others: at the highest dose re-replication activation, hits mostly activators | actives 1.8% (n = 340,000) | AID 624297, 2012; also: % of control where 0% means no effect; nearly all actives have a fitted effect of over 55% in size
#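 Hoechst fluorescence of nuclei (405 nm excitation, 500-530 nm emission) measured by plate-scanning imager after 48 hr compound exposure at 37 C; re-replication scored as increased number of nuclei with elevated intensity.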
# PINK1 expr mod: A Quantitative High throughput Screen to Identify Chemical Modulators of PINK1 Expression. AID 624263, 2012. actives 0.2% (n = 410,000). PINK1 immunofluorescence, high-content cytometry, 24 h. Potency, µM (top dose mostly 76.6 µM), for inactives: at the top dose activation (PINK1 increase), most hits filed as activators; active = well fitted activation curve with a large enough effect; inconclusive = small, poorly fitted or top-dose-only effect; cell line not stated here; also: % of control where 0% means no effect; nearly all actives have a fitted effect of over 65% in size
#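 Stable cell line, 250 cells/well, 12 h attachment; compounds pinned at 5 concentrations, 24 h; CCCP control. Fixed with nuclear dye, primary antibodies 12 h at 10 degrees C, secondary plus cell stain; laser-scanning cytometer read.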
# MCF10A rerep: A quantitative high throughput screen for small molecules that induce DNA re-replication in MCF 10a normal breast cells; Potency, µM (doses to about 46.1 µM), for the others: at the highest dose activity, positive = re-replication, actives largely listed as activators; actives 2.9% (n = 350,000); MCF 10A DNA re-replication, Hoechst nuclear intensity, 48 h; also: % of control where 0% means no effect; nearly all actives have a fitted effect of over 50% in size
# KB-V1 MDR tox: qHTS assay for MDR1-selective chemotherapeutics: Primary screen using the drug-selected MDR subline cells KB-V1. AID 1347076, 2019. actives 3.4% (n = 400,000). Potency, µM (doses to about 46.1 µM), usual class: cytotoxic. KB-V1 MDR cells viability, CellTiter-Glo, 72 h; also: % is scaled to controls: 0 for no effect and ±100 for the full control effect; nearly all actives have a fitted effect of over 60% in size
#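 Potencies derive from concentration-effect curves fitted to normalized luminescence (CellTiter-Glo) of KB-V1 cells treated for 72 h at 37 degrees C in phenol-red-free DMEM containing 10% FBS.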
# PTAP TSG101 blk: qHTS Assay for Iinhibitors of HIV-1 Budding by Blocking the Interaction of PTAP/TSG101. Tumor susceptibility gene 101 protein (Homo sapiens), Q99816. Fluorescence polarization, FITC-PTAP peptide / Tsg101 binding. Potency, µM (titrated, usually from 115 µM), for the others: top-dose activity change, negative = inhibition, usual class: inhibitors. 340,000 tested, under 10 active. AID 493005, 2010; active = well fitted inhibition curve with a large enough effect in the main read-out, with a control signal flat, not every such curve was filed as active; inconclusive = small, poorly fitted or top-dose-only effect, or effect the other way, or a change in a side signal; inactive = no such curve, though single readings can be large or run the other way; also: % of control where 0% means no effect
# Target sequence (Q99816 whole entry, looked up): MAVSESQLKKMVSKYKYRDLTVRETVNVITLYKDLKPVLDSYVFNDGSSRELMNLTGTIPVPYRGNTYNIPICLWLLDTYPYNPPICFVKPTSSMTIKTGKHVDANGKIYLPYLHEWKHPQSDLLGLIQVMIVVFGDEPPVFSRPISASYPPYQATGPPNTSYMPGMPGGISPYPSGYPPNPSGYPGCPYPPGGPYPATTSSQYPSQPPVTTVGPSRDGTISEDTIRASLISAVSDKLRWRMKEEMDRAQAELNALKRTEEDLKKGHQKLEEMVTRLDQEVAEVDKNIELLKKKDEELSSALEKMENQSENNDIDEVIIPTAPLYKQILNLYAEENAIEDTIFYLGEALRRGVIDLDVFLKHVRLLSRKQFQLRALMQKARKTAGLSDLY
#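 FP read-out: FITC-PTAP peptide, 50 nM final, binding Tsg101 binding domain, 10 uM final; 20 min, r.t.; 10 mM HEPES pH 7.5, 0.15 M NaCl, 0.01% Tween 20, 3 mM EDTA, 0.1 mM TCEP.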
# The depositor's hits bear a star; i = inactive; ? = inconclusive; / = not tested or not shown; ! = a repeat was not active; [ ] = dose if it differs, or a comment. Unless noted, calls follow the shape of the dose curve; as a rule, active = well fitted curve in the direction sought with a large enough effect; inconclusive = small, poorly fitted or top-dose-only effect, or another doubt; inactive = no such curve, though single readings can be large; an effect the other way counts as inactive or inconclusive. Potency is read from the fitted curve at half-maximal effect.
SMILES,KB-3-1 tox,SW480 rereplic,PINK1 expr mod,MCF10A rerep,KB-V1 MDR tox,PTAP TSG101 blk
CSCCOC(=O)c1[nH]c2c(c1C)C(=O)CC(c1ccco1)C2 (centres undefined),1.2µM*,1.3µM*,18%,?,?,-1%
CCn1c(-c2ccc(C)cc2)n[nH]c1=S,?,-2%,-1%,-6%,18µM*,-7%
CN(Cc1cnc2nc(N)nc(N)c2n1)c1ccc(C(=O)N[C@@H](CCC(=O)O)C(=O)O)cc1,0.065µM*!,?,-1%,-43%,0.029µM*!,0%
Cc1cccc(NC(=O)/C=C/c2ccc([N+](=O)[O-])s2)c1,5.8µM*,6.5µM*,-1%,2.3µM*,4.6µM*,-2%
O=C(O)CCc1ccc(-c2ccc(Br)cc2)n1-c1ccccc1O,i,/,2%,/,i,/
Cc1ccc2nc(N(Cc3cccnc3)C(=O)COc3ccccc3)sc2c1,/,/,21%,/,/,/
Cc1ccc(C(=O)N2CC=C(c3ccccc3)CC2)o1,i,?,-4%,15%,i,0%
CCc1nnc(NC(=O)CSc2nc(-c3ccccc3)c(-c3ccccc3)o2)s1,5.2µM*,-11%,2%,?,?,2%
CCOC(=O)c1c(NC(=O)CSc2cn(CCNC(=O)c3ccc(OC)cc3)c3ccccc23)sc2c1CCC2,i,/,0%,/,i,/
CCOC(=O)N1CCC(N(C(=O)Nc2ccccc2)C(C)CC)CC1 (centres undefined),i,-2%,1%[38.3 µM],1%,15µM*,-5%
COC(=O)c1ccc(COc2ccccc2/C=N/NS(=O)(=O)c2ccc(C)cc2)cc1,i,?,?,3%,18µM*,/
CCN(CC)CCCNc1oc(/C=C/c2ccccc2)nc1C#N,i,21µM*,0%,?,i,-3%
Cc1ccc(C)c(N2CCN(C(=O)C3CCN(c4nc(-c5ccc(C(C)C)cc5)no4)CC3)CC2)c1,/,/,1%,/,/,/
COc1ccc(CN2CCOc3c(cc(-c4cccc(OC)n4)cc3OC)C2)c(O)c1,/,/,2%,/,/,/
COc1ccc(-c2cc(CCCC(=O)NCCc3cc(OC)ccc3OC)no2)cc1,?,1%,-1%,7%,4.6µM*,-1%
CCn1c(-c2ccc(OC)c(OC)c2)n[nH]c1=S,?,-3%,-2%,-8%,?,3%
CC(=NNC(=S)N1CC2CCC(CC2)C1)c1cccc(C)n1,?,0.41µM*,0%,?,?,0%
CCOC(=O)N1CCN(C(=O)CN2C(=O)/C(=C\c3cccc(OC)c3)SC2=S)CC1,i,/,0%,/,i,/
CC(NC(=O)CN(C)CC(=O)Nc1cccc(F)c1)c1ccccc1 (centres undefined),i,3%,0%,0%,18µM*,3%
COc1ccc(F)cc1S(=O)(=O)NCCc1csc(-c2ccc(Cl)cc2)n1,i,/,4%,/,i,/
CC(C)(C)NC(=O)c1ccc2c(c1)N(CC(=O)N1CCN(c3ccc(F)cc3)CC1)C(=O)C(C)(C)O2,i,-7%,3%,4%,3.7µM*,-2%
Cc1c(C(=O)N(C)C2CCOC2)sc2ncnc(NCc3ccc4c(c3)OCO4)c12 (centres undefined),/,/,0%,/,/,/
CC(=O)N1CCC2(CC1)CCN(c1cccc(-c3ccccc3)c1)CC2,/,/,5%,/,/,/
COc1cccc(C2=NOC(C(=O)NCc3ccc(F)cc3)C2)c1 (centres undefined),i,-8%,6%,0.73µM*,?,0%
CN(C)c1cc2c(cc1NC(=O)c1ccc(F)cc1)n(C)c(=O)n2C,/,/,0%,/,/,/
SMILES,KB-3-1 tox,SW480 rereplic,PINK1 expr mod,MCF10A rerep,KB-V1 MDR tox,PTAP TSG101 blk
CCN(Cc1ccncc1)Cc1ccc2c(c1)CN(C(=O)c1ccccc1-n1cccn1)CCO2,/,/,0%,/,/,/
COc1cccc(-c2nc(SCC(=O)Nc3ccc4c(c3)OCCO4)c(-c3ccc(C)cc3)[nH]2)c1,21µM*,/,-1%,/,?,/
Cc1cc(Nc2cccc(Cl)c2)nc2ccc(NC(=O)COc3ccc(Cl)cc3)cc12,i,/,?,/,i,/
CCCNC(=O)N1CCCN(S(=O)(=O)c2ccc3c(ccn3CC)c2)CC1,i,/,-2%,/,?,/
Cc1ccc(CSCCNC(=O)c2cccc([N+](=O)[O-])c2)cc1,i,-4%,-2%,19%,18µM*,-4%
COc1ccc(-c2cc(CNc3nc(NC(C)C)nc4cc(-c5ccccc5)sc34)on2)cc1,?,/,0%,/,21µM*,/
COc1ccc(C2c3c(ncn(CCN4CCOCC4)c3=N)Oc3ccc4ccccc4c32)cc1OC (centres undefined),?,?,1%,?,23µM*,-9%
Cn1ncc([N+](=O)[O-])c1C(=O)Nc1ccc(C2CCCCC2)cc1,i,12µM*,1%,-3%,i,-5%
COc1ccc(OC)c(N=c2oc3cc(O)ccc3cc2C(N)=O)c1,?,18µM*,12%[38.3 µM],16µM*,?,-11%
CCc1nc2ccc(C(=O)N3CCN(c4ccccc4)CC3)cn2c1N(C)CCC(C)C,?,/,2%,/,23µM*,/
Cc1c(CN(C)Cc2cn(C)nc2-c2ccccc2F)[nH]c2ccccc12,i,?,0%,18µM*,i,-4%
CCOc1cccc(C(=O)NC(=S)Nc2cccnc2)c1,i,-6%,-2%,0%,?,-3%
CCc1ccc(-c2nn(CC(=O)NC3CCCC3)c3c2cnc2ccc(F)cc23)cc1,i,/,3%,/,i,/
COc1cccc(CN(C)CC(=O)Nc2sc3c(c2C#N)CCC3)c1OC,i,-38%,1%,-4%,i,-1%
C/C(=N\NC(N)=O)c1ccc(Cl)cc1,?,?,0%,-10%,12µM*,-2%

# Screens: PubChem BioAssay, National Center for Advancing Translational Sciences (NCATS)
